The nature of experiment [1]: qHTS Assay for Inhibitors of Fructose-1,6-bisphosphate Aldolase from Giardia Lamblia: Mammalian cellular toxicity (AID 2786).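 Note: compound exposure lasted 48 h before reading; nearly all actives have a fitted effect of over 60% in size.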 In outline:
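Mammalian cytotoxicity surrogate: Chinese hamster ovary cells exposed to compound for 48 h at 37 °C. Cellular ATP then measured with ATPlite reagent, 20 min incubation.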
A general note: qHTS replaces the single test concentration by a dilution series.

Experiment [2] has as its target Fructose-bisphosphate aldolase (Giardia intestinalis (strain ATCC 50803 / WB clone C6)) (UniProt A8B2U2). The experiment in a line: qHTS Assay for Inhibitors of Fructose-1,6-bisphosphate Aldolase from Giardia Lamblia: Primary screen confirmation (AID 2787).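 Note: aldolase product measured through coupled diaphorase step turning resazurin into fluorescent resorufin; series mostly up to about 58 µM; nearly all actives have a fitted effect of over 45% in size.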 In a few lines:
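FBPA (40 nM in enzyme reagent, with 30 uM ZnCl2) was preincubated 10 min at RT with compound up to 57.5 uM final. Substrate plus coupled detection system was then added, and fluorescence (525/598 nm) was read after 20 min at RT.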

Experiment [3] addresses Fructose-bisphosphate aldolase A (Oryctolagus cuniculus) (UniProt P00883). The experiment in a line: qHTS Assay for Inhibitors of Fructose-1,6-bisphosphate Aldolase from Giardia Lamblia: Rabbit FBPA Selectivity (AID 2794). Note: nearly all actives have a fitted effect of over 60% in size. In a few lines:
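To triage Class I aldolase inhibitors, rabbit FBPA activity is followed through a glyceraldehyde-3-phosphate-linked enzyme cascade feeding AmpLite Red. Compounds (up to 57.5 uM final) sit 10 min with coupling enzymes before substrate; fluorescence is read 20 min later.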

Experiment [4] in a line: qHTS Assay for Inhibitors of Fructose-1,6-bisphosphate Aldolase from Giardia Lamblia: Coupling assay counterscreen confirmation (AID 2795). Note: nearly all actives have a fitted effect of over 55% in size. In a few lines:
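Counterscreen, no aldolase: coupling enzyme reagent + cpd (up to 57.5 uM final), 10 min RT; add substrate + coupling system + AmpLite Red, 20 min RT; fluorescence ex 525/em 598 nm.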

Experiment [5] concerns the target Endonuclease 4 (Escherichia coli (strain K12)) (UniProt P0A6C1). In words: Counterscreen for APE1 Inhibitors: qHTS Assay for Inhibitors of Endonuclease IV (AID 2565). In a few lines:
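Incision of a double-stranded 50 nM TAMRA/BHQ-2 abasic substrate was followed kinetically (525/598 nm, reads every 60 s) after 15 min enzyme–compound preincubation with 2 nM EndoIV in pH 7.5 Tris buffer with MgCl2, DTT and Tween-20; concentration-response format.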

Experiment [6] addresses DNA repair nuclease/redox regulator APEX1 (Homo sapiens) (UniProt P27695). In words: Confirmation qHTS Assay for Inhibitors of the Human Apurinic/apyrimidinic Endonuclease 1 (APE1) (AID 2572). Note: potency is the fitted concentration of half-maximal effect; nearly all actives have a fitted effect of over 30% in size. In outline: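 Double-stranded THF abasic-site substrate (50 nM final), 5'-TAMRA/3'-BHQ-2; APE1 incision raises fluorescence. Enzyme preincubated with compound 15 min at room temperature before substrate; kinetic read Ex 525/Em 598 nm, signal difference between third and first reads.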

The target is the same in experiment [7]. In words: qHTS FP-Based Assay for Inhibitors of the Human Apurinic/apyrimidinic Endonuclease 1 (APE1) (AID 2573).
The nature of experiment [8]: qHTS Assay for Inhibitors of Fructose-1,6-bisphosphate Aldolase from Giardia Lamblia: Giardia lamblia growth inhibition (AID 2785). Note: nearly all actives have a fitted effect of over 70% in size. In a few lines: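 Whole-parasite growth test: Giardia WB trophozoites in TYI-S-33 (pH 7.0), 100 per well, incubated 48 h at 37C with compound. ATP content was read by ATPlite luminescence.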
Experiment [9] addresses Tyrosyl-DNA phosphodiesterase 1 (Homo sapiens) (UniProt Q9NUW8). In words: Confirmation Assay for Inhibitors of Tyrosyl-DNA Phosphodiesterase (TDP1) (AID 489007). Note: potency is the fitted concentration of half-maximal effect; nearly all actives have a fitted effect of over 40% in size. The note with it: recombinant human TDP1 enzymatic activity, dose-response. In outline:
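Compounds are preincubated 15 min at room temperature with 1 nM recombinant human Tdp1. The reaction starts on adding 15 nM FITC-phosphotyrosine DNA substrate, runs 5 min, and is detected by AlphaScreen beads after 10 min.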

Records with an inconclusive call do not appear. A number with no mark means an inactive call. Some of the results follow. Entries that show only a call come without a potency. Active and inactive are the calls of the source. Calls come from the whole dose curve; as a rule, active = well fitted curve in the direction sought with a large enough effect; inconclusive = small, poorly fitted or top-dose-only effect, or another doubt; inactive = no such curve, though single readings can be large; an effect the other way counts as inactive or inconclusive.

Sequence of Fructose-bisphosphate aldolase A (Oryctolagus cuniculus) (P00883 whole entry, looked up): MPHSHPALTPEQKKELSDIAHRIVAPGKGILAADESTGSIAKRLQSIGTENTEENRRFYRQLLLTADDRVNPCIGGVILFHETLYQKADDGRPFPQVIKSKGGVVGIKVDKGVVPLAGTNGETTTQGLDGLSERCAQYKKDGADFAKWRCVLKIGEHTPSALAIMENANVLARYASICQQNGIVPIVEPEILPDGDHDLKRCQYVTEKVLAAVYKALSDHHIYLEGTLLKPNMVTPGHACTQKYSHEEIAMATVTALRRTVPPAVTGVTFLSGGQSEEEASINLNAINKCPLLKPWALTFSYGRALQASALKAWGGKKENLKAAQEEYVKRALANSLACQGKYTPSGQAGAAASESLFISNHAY
Sequence of Fructose-bisphosphate aldolase (Giardia intestinalis (strain ATCC 50803 / WB clone C6)) (A8B2U2 whole entry, looked up): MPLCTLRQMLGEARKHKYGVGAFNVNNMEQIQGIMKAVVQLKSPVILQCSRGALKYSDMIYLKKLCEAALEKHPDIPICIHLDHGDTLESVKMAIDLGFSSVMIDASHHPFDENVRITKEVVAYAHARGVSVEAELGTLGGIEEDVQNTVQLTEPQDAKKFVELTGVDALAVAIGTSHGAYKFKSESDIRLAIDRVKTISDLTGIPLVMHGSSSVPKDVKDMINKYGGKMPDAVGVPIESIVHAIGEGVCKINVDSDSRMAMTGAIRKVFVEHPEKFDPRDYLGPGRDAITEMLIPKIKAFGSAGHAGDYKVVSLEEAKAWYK
Sequence of DNA repair nuclease/redox regulator APEX1 (Homo sapiens) (P27695 whole entry, looked up): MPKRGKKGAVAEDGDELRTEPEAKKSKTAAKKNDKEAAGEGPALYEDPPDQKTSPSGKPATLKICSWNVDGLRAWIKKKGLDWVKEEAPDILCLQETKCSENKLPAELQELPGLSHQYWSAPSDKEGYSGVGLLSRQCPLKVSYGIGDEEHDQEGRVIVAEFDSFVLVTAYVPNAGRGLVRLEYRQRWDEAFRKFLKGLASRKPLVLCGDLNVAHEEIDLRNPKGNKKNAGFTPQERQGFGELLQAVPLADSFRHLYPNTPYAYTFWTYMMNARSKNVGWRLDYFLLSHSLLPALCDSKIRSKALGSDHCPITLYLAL
Sequence of Tyrosyl-DNA phosphodiesterase 1 (Homo sapiens) (Q9NUW8 whole entry, looked up): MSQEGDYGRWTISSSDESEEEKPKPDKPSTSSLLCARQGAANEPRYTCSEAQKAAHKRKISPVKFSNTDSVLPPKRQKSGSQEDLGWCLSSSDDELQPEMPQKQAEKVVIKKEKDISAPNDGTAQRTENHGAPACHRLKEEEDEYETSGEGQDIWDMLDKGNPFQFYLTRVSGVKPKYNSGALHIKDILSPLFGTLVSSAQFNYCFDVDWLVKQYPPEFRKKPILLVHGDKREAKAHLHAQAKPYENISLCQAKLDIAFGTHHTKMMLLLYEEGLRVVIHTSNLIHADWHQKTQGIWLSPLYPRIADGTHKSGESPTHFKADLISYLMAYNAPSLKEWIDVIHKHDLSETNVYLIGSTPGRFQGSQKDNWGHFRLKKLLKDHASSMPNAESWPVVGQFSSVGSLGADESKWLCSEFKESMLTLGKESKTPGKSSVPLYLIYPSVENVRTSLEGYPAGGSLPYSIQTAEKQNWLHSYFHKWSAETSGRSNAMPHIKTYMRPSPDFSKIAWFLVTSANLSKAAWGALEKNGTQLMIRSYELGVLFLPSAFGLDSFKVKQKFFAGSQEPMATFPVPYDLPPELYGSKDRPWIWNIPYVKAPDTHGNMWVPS

For the compound `CN1CCCc2cc(C#N)c(=O)[nH]c21`, in experiment [1], the Potency entry was “inactive”.

On to `CN1C(=O)/C(=C\c2ccc(-c3ccccc3)o2)SC1=S`, for which the result in experiment [2] and in [3] was inactive.

For `Cc1cccc(C)c1OCCN1CCOCC1`, the Potency result in experiment [1] is “inactive”. The result in [2] and in experiment [3] was inactive.

`COc1ccc(Cl)cc1C(=O)NNC(=O)c1nc2nc(C)cc(C)n2n1`: the Potency entry in experiment [1] is “inactive”.

Regarding `COc1ccc(CN2CCN(Cc3ccc(OC)c(OC)c3OC)CC2)cc1`, the Potency entry in experiment [1] was “inactive”. For the same compound, the compound was classed as inactive in experiment [3] and in experiment [4].

With `CC(C)(C)C(=O)OCc1nc(-c2ccc(O)c(O)c2)cs1`, in experiment [5], the call was inactive. In addition, the Potency in experiment [6] was 11.2 µM (active). In addition, the Potency entry in experiment [7] was “inactive”.

In the case of `Cc1nc(N2CCOCC2)sc1C(=O)NN`, the Potency result in experiment [1] is “inactive”.

As for `Cn1c(=O)[nH]c(=O)c2c1[nH]c(=S)n2Cc1ccccc1`, the activity change, negative = inhibition in experiment [8] was 4.88% [at 10.4 µM]. In addition, the compound was classed as inactive in experiment [2] and in [3].

`O=C(CSc1cccc[n+]1[O-])c1ccc(-c2ccccc2)cc1`: the Potency entry in experiment [8] and in experiment [1] was “inactive” each time.

On to `CCc1ccc2c(c1)C1(NN=C(c3ccccc3)S1)C(=O)N2` (configuration not stated), for which, in [2], the result was inactive.

As to `O=C(NCc1ccccn1)c1ccc2nc(-c3ccco3)c(-c3ccco3)nc2c1`, the Potency in experiment [6] is 8.91 µM (active); in experiment [9], 10 µM (active).
